The structures appear in SMILES notation. Records with an inconclusive call do not appear. Activity calls are given as the source filed them. Rule for the calls: active = hit-call score of the fitted dose curve at least 0.9, where 1 is the maximum; inconclusive = response in the unintended direction; inactive = score below 0.9.

This test is described as follows: Tanguay_ZF_120hpf_BRAI_legacy: (Legacy) Oregon State University Tanguay Lab 120 Hour Post-fertilization zebrafish Assay for Brain Malformation (AID 2283641). The procedure:
Tanguay_ZF_120hpf_legacy is a whole embryo, multiplexed endpoint assay using zebrafish larvae exposed for 120 hours post fertilization on a 96-well plate.Tanguay_ZF_120hpf_BRAI_legacy is one of one assay component(s) measured or calculated from the Tanguay_ZF_120hpf_legacy assay. It is designed to make measurements of zebrafish development as detected with brightfield microscopy of developing zebrafish embryos.Data from the assay component Tanguay_ZF_120hpf_BRAI_legacy was analyzed into 1 assay endpoints. This assay endpoint, Tanguay_ZF_120hpf_BRAI_legacy, was analyzed in the positive analysis fitting direction relative to DMSO as the negative control and baseline of activity. Using a type of morphology reporter, gain-of-signal activity can be used to understand changes in developmentals as they relate to the whole embryo. To generalize the intended target to other relatable targets, this assay endpoint is annotated to the zebrafish development intended target family, where the subfamily is brain morphogenesis.
Zebrafish husbandry: Tropical 5D wild-type adult zebrafish were housed in at an approximate density of 1000 per 100 gallon tank at the Sinnhuber Aquatic Research Laboratory, Oregon State University, Corvallis, OR. Each tank was kept at standard laboratory conditions of 28C on a 14-h light/10-h dark photoperiod in fish water consisting of reverse osmosis water supplemented with a commercially available salt (Instant Ocean). Spawning funnels were placed into the tanks the night prior, and embryos were collected and staged. […] Ten microliters of each row of dilution plate 2 was added to 2 exposure plates. The final DMSO concentration used was 0.64% (vol/vol). Thirty-two embryos were also exposed to 5uM trimethyltin chloride (positive control). Plates were sealed to prevent evaporation and foil covered to reduce light exposure and kept in a 28C incubator. Embryos were statically exposed until 120 hpf. At 24 hpf, embryos were assessed for photomotor response using a custom photomotor response analysis tool (PRAT) and for developmental toxicity endpoints (MO24: mortality at 24 hpf, DP: developmental progression, SM: spontaneous movement, and NC: notochord distortion). At 120 hpf, locomotor activity was measured using Viewpoint Zebralab and assessed for 18 endpoints. Zebrafish acquisition and analysis program (ZAAP), a custom program designed to inventory, acquire, and manage zebrafish data, was used to collect developmental endpoints as either present or absent (i.e., binary responses were recorded). If mortality occurred for an embryo (at either 24 or 120 hpf), the non-mortality endpoints were not measured.
Consider `ClC(Cl)=C(c1ccc(Cl)cc1)c1ccc(Cl)cc1`, for which the result was inactive.
On the same count and under the same terms, the entry for `Oc1c(Cl)c(Cl)c(Cl)c(Cl)c1Cl` is “inactive”.
On the same count and under the same terms, the entry for `CCCCCCCCCC[N+](C)(C)CCCCCCCCCC` is “inactive”.
As for `Clc1ccc(C(c2ccccc2Cl)C(Cl)(Cl)Cl)cc1` (stereo not given), the compound was classed as inactive.
Take `CCCCCCOC(=O)c1ccccc1C(=O)OCCCCCC`: the compound was called inactive.
Still for that read-out and setting: the same measure for `CC1=C2C[C@H]3[C@@H](CC=C4C[C@@H](O)CC[C@@]43C)[C@@H]2CC[C@]12O[C@@H]1C[C@H](C)CN[C@H]1[C@H]2C`: “inactive”; for `c1cc2ccc3cccc4ccc(c1)c2c34`: “inactive”.
Same read-out and setting: the entry for `ClC1=C(Cl)[C@]2(Cl)[C@@H]3[C@@H](Cl)[C@H]4O[C@H]4[C@@H]3C1(Cl)C2(Cl)Cl` is “inactive”; for `C=CC(=O)NCNC(=O)C=C` it is “inactive”.
In the case of `O=C(N[C@H]1CN2CCC1CC2)c1cc2ccoc2cn1`, the result was inactive.
Same read-out and setting: the entry for `COc1ccc(O)c(C(C)(C)C)c1` is “inactive”; for `Cc1cc(-c2ccc(N)c(C)c2)ccc1N` it is “inactive”.
Same read-out and setting: the entry for `CCCCCCCCOC(=O)c1ccccc1C(=O)OCCCCCCCC` is “inactive”.
On the same count and under the same terms, the same measure for `CN(C)CCO`: “inactive”; for `Oc1ccc(C(c2ccc(O)cc2)(C(F)(F)F)C(F)(F)F)cc1`: “inactive”; for `O=NN(c1ccccc1)c1ccccc1`: “inactive”.
As for `CCC(C)c1cc([N+](=O)[O-])cc([N+](=O)[O-])c1O` (stereo not given), the outcome was inactive.
With `O=S(=O)(O)C(F)(F)C(F)(F)C(F)(F)C(F)(F)C(F)(F)C(F)(F)F`, the AC50 (usually the concentration at which the activity in the assay is half-maximal) was 14.9 µM (active).
For `ClC1=C(Cl)[C@]2(Cl)[C@@H]3[C@@H]4C[C@@H]([C@H]5O[C@@H]45)[C@@H]3[C@@]1(Cl)C2(Cl)Cl`, the compound was classed as inactive.
The same measure, in the same setting: the same measure for `NS(=O)(=O)C(F)(F)C(F)(F)C(F)(F)C(F)(F)C(F)(F)C(F)(F)C(F)(F)C(F)(F)F`: “inactive”.
As to `CC#Cc1cc(C)nc(Nc2ccccc2)n1`, the outcome was inactive.
`CCC(C)(c1ccc(O)cc1)c1ccc(O)cc1`: the AC50 is 50.6 µM (active).
For `N#Cc1ccc(N(CC(N)=O)CC(F)(F)F)cc1C(F)(F)F`, the call was inactive.
On the same count and under the same terms, the same measure for `Cc1ccccc1CO[C@@H]1C[C@@]2(C(C)C)CC[C@]1(C)O2`: “inactive”; for `O=C(O)C(F)(F)C(F)(F)C(F)(F)C(F)(F)C(F)(F)F`: “inactive”; for `CCC(=O)O[C@H]1CC[C@H]2[C@@H]3CCC4=CC(=O)CC[C@]4(C)[C@H]3CC[C@]12C`: “inactive”.
Still for that read-out and setting: the entry for `O=C(O)C(F)(F)C(F)(F)C(F)(F)C(F)(F)C(F)(F)C(F)(F)C(F)(F)C(F)(F)C(F)(F)F` is “inactive”; for `Cc1ccccc1O` it is “inactive”.
Still for that read-out and setting: the same measure for `CCC(C)(CC)c1cc(NC(=O)c2c(OC)cccc2OC)on1`: “inactive”.
`Cc1ccc(O)c(C)c1`: the outcome was inactive.
On the same count and under the same terms, the entry for `Cc1ccccc1[N+](=O)[O-]` is “inactive”.
Turning to `C[C@]12CCC(=O)C=C1CC[C@@H]1[C@@H]2CC[C@]2(C)C(=O)CC[C@@H]12`, the AC50 was 49.8 µM (active).
`CCSC(=O)N(CC)C1CCCCC1`: the outcome was inactive.
Same read-out and setting: the entry for `CCOC(=O)C(O)(c1ccc(Cl)cc1)c1ccc(Cl)cc1` is “inactive”; for `CCOP(=S)(OCC)SCSC(C)(C)C` it is “inactive”; for `O=C(O)C(F)(F)C(F)(F)C(F)(F)C(F)(F)C(F)(F)C(F)(F)C(F)(F)C(F)(F)F` it is “inactive”.
Consider `ClC1=C(Cl)[C@]2(Cl)[C@@H]3[C@H]4C[C@H]([C@@H]5O[C@H]45)[C@@H]3[C@@]1(Cl)C2(Cl)Cl`, for which the AC50 is 66.7 µM (active).
For the compound `Cc1cccc([N+](=O)[O-])c1`, the compound was classed as inactive.
Still for that read-out and setting: the entry for `CN(C)c1nc(=O)n(C2CCCCC2)c(=O)n1C` is “inactive”; for `Cc1cc2c3c(c1)C(c1ccccc1)=N[C@@H](NC(=O)c1ccncc1)C(=O)N3CC2` it is “inactive”.

(Values after PubChem BioAssay (EPA / NIEHS).)
